Measured values taken from PubChem BioAssay AID1159580 (chemical genetic matrix, 2015).
About 2,000 (36%) of roughly 5,500 compounds were called active. Roughly 18% stayed inconclusive and do not appear here. Rule as the data show it: active = normalized growth mostly below about 0.91 (no sharp cut-off); inconclusive = no clear call, values can overlap the other calls; inactive = mostly above about 0.92. The list shows a part of the results.

Test: chemical genetic growth profiling, strain panel (AID 1159580);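 also: tested at 20 µM; growth read once vehicle control cultures reached saturation at 30 °C; 1 = growth at the plate median or of vehicle wells; lower values mean less growth of the strain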
Details: growth OD

Measured: normalized growth

Cc1c(Cl)cccc1Nc1ccccc1C(=O)O
active: S. cerevisiae deletion strains, locus YJR075W, strain HOC1, hits give low values 0.852 | S. cerevisiae deletion strains, locus YKL009W, strain mrt4, hits give low values 0.788 | S. cerevisiae deletion strains, locus YKL085W, strain MDH1 (second series), hits give low values 0.922 | S. cerevisiae deletion strains, locus YKL085W, strain MDH1, hits give low values 0.922 | S. cerevisiae deletion strains, locus YKL160W, strain elf1, hits give low values 0.764 | S. cerevisiae deletion strains, locus YKL190W, strain CNB1, hits give low values 0.863 | S. cerevisiae deletion strains, locus YKR001C, strain vps1, hits give low values 0.52 | S. cerevisiae deletion strains, locus YKR026C, strain gcn3, hits give low values 0.79 | S. cerevisiae deletion strains, locus YKR091W, strain srl3, hits give low values 0.829 | S. cerevisiae deletion strains, locus YLL001W, strain dnm1, hits give low values 0.814 | S. cerevisiae deletion strains, locus YLL026W, hits give low values 0.831 | S. cerevisiae deletion strains, locus YLL041C, strain sdh2, hits give low values 0.818 | S. cerevisiae deletion strains, locus YLR027C, strain aat2, hits give low values 0.819 | S. cerevisiae deletion strains, locus YLR039C, strain RIC1, hits give low values 0.537 | S. cerevisiae deletion strains, locus YLR058C, strain SHM2, hits give low values 0.849 | S. cerevisiae deletion strains, locus YLR102C, strain apc9, hits give low values 0.788 | S. cerevisiae deletion strains, locus YLR113W, strain HOG1, hits give low values 0.566 | S. cerevisiae deletion strains, locus YLR221C, strain rsa3, hits give low values 0.777 | S. cerevisiae deletion strains, locus YLR258W, strain gsy2, hits give low values 0.831 | S. cerevisiae deletion strains, locus YLR262C, strain YPT6 (second series), hits give low values 0.48 | S. cerevisiae deletion strains, locus YLR262C, strain YPT6, hits give low values 0.491 | S. cerevisiae deletion strains, locus YLR268W, strain sec22, hits give low values 0.724 | S. cerevisiae deletion strains, locus YLR320W, strain mms22, hits give low values 0.59 | S. cerevisiae deletion strains, locus YLR330W, strain CHS5, hits give low values 0.82 | S. cerevisiae deletion strains, locus YLR342W, strain FKS1 (second series), hits give low values 0.671 | S. cerevisiae deletion strains, locus YLR342W, strain FKS1, hits give low values 0.795 | S. cerevisiae deletion strains, locus YLR370C, strain arc18, hits give low values 0.808 | S. cerevisiae deletion strains, locus YLR371W, strain rom2, hits give low values 0.838 | S. cerevisiae deletion strains, locus YLR384C, strain iki3, hits give low values 0.832 | S. cerevisiae deletion strains, locus YLR418C, strain cdc73, hits give low values 0.591 | S. cerevisiae deletion strains, locus YML016C, strain PPZ1, hits give low values 0.857 | S. cerevisiae deletion strains, locus YML032C, strain rad52, hits give low values 0.792 | S. cerevisiae deletion strains, locus YML120C, strain ndi1, hits give low values 0.723 | S. cerevisiae deletion strains, locus YML124C, strain tub3, hits give low values 0.787 | S. cerevisiae deletion strains, locus YMR058W, strain fet3, hits give low values 0.79 | S. cerevisiae deletion strains, locus YMR078C, strain ctf18, hits give low values 0.761 | S. cerevisiae deletion strains, locus YMR125W, strain sto1, hits give low values 0.781 | S. cerevisiae deletion strains, locus YMR129W, hits give low values 0.823 | S. cerevisiae deletion strains, locus YMR205C, strain PFK2, hits give low values 0.673 | S. cerevisiae deletion strains, locus YMR223W, strain ubp8, hits give low values 0.795 | S. cerevisiae deletion strains, locus YMR231W, strain pep5, hits give low values 0.813 | S. cerevisiae deletion strains, locus YMR263W, strain SAP30, hits give low values 0.824 | S. cerevisiae deletion strains, locus YMR307W, strain GAS1, hits give low values 0.557 | S. cerevisiae deletion strains, locus YNL067W, strain RPL9B, hits give low values 0.846 | S. cerevisiae deletion strains, locus YNL071W, strain lat1, hits give low values 0.569 | S. cerevisiae deletion strains, locus YNL153C, strain GIM3, hits give low values 0.849 | S. cerevisiae deletion strains, locus YNL183C, strain NPR1, hits give low values 0.641 | S. cerevisiae deletion strains, locus YNL209W, strain ssb2, hits give low values 0.869 | S. cerevisiae deletion strains, locus YNL233W, strain BNI4, hits give low values 0.797 | S. cerevisiae deletion strains, locus YNL248C, strain rpa49, hits give low values 0.886 | S. cerevisiae deletion strains, locus YNL271C, strain bni1, hits give low values 0.919 | S. cerevisiae deletion strains, locus YNL298W, strain CLA4, hits give low values 0.842 | S. cerevisiae deletion strains, locus YNL307C, strain MCK1, hits give low values 0.437 | S. cerevisiae deletion strains, locus YNL322C, strain KRE1 (second series), hits give low values 0.856 | S. cerevisiae deletion strains, locus YNL322C, strain KRE1, hits give low values 0.876 | S. cerevisiae deletion strains, locus YNR049C, strain mso1, hits give low values 0.822 | S. cerevisiae deletion strains, locus YNR052C, strain pop2, hits give low values 0.821 | S. cerevisiae deletion strains, locus YOL147C, strain pex11, hits give low values 0.765 | S. cerevisiae deletion strains, locus YOR001W, strain rrp6, hits give low values 0.8 | S. cerevisiae deletion strains, locus YOR061W, strain CKA2, hits give low values 0.852 | S. cerevisiae deletion strains, locus YOR069W, strain VPS5, hits give low values 0.864 | S. cerevisiae deletion strains, locus YOR070C, strain gyp1, hits give low values 0.802 | S. cerevisiae deletion strains, locus YOR080W, strain dia2, hits give low values 0.855 | S. cerevisiae deletion strains, locus YOR083W, strain WHI5, hits give low values 0.767 | S. cerevisiae deletion strains, locus YOR106W, strain vam3, hits give low values 0.745 | S. cerevisiae deletion strains, locus YOR136W, strain idh2, hits give low values 0.893 | S. cerevisiae deletion strains, locus YOR144C, strain elg1, hits give low values 0.812 | S. cerevisiae deletion strains, locus YOR184W, strain ser1, hits give low values 0.578 | S. cerevisiae deletion strains, locus YOR231W, strain MKK1, hits give low values 0.644 | S. cerevisiae deletion strains, locus YOR265W, strain rbl2, hits give low values 0.828 | S. cerevisiae deletion strains, locus YOR270C, strain vph1, hits give low values 0.565 | S. cerevisiae deletion strains, locus YOR290C, strain snf2, hits give low values 0.716 | S. cerevisiae deletion strains, locus YOR316C, strain cot1, hits give low values 0.79 | S. cerevisiae deletion strains, locus YPL051W, strain arl3, hits give low values 0.656 | S. cerevisiae deletion strains, locus YPL078C, strain atp4, hits give low values 0.646 | S. cerevisiae deletion strains, locus YPL240C, strain hsp82, hits give low values 0.831 | S. cerevisiae deletion strains, locus YPL241C, strain CIN2, hits give low values 0.852 | S. cerevisiae deletion strains, locus YPL256C, strain CLN2, hits give low values 0.643 | S. cerevisiae deletion strains, locus YPR119W, strain clb2, hits give low values 0.779 | S. cerevisiae deletion strains, locus YPR163C, strain tif3, hits give low values 0.784 | S. cerevisiae deletion strains, locus YPR167C, strain met16, hits give low values 0.805 | S. cerevisiae deletion strains, strain wtn01, hits give low values 0.8 | S. cerevisiae strains, strain wild type, hits give low values 0.857
inactive: S. cerevisiae deletion strains, locus YKL068W, hits give low values 0.954 | S. cerevisiae deletion strains, locus YLR357W, strain rsc2, hits give low values 0.93 | S. cerevisiae deletion strains, locus YNL250W, strain rad50, hits give low values 0.941 | S. cerevisiae deletion strains, locus YOL006C, strain TOP1, hits give low values 0.656 | S. cerevisiae deletion strains, locus YOL012C, strain htz1 0.632 | S. cerevisiae deletion strains, locus YPL055C, strain LGE1, hits give low values 0.794 | S. cerevisiae deletion strains, locus YPL106C, strain sse1, hits give low values 0.985 | S. cerevisiae deletion strains, locus YPR141C, strain kar3, hits give low values 0.95
